The values that follow come from PubChem BioAssay (Tox21).

Unmarked numbers belong to inactive results. Where a call stands in place of a potency, no number is given. Activity calls are given as the source filed them. The call rests on the fitted dose curve; in most records, active means well fitted inhibition curve with a large enough effect in the repeat runs (not every such curve was filed as active); inconclusive means weak or mixed curves; inactive means flat fitted curve, though single readings scatter.

Thyrotropin-releasing hormone receptor (Homo sapiens), sequence (P34981 whole entry, looked up): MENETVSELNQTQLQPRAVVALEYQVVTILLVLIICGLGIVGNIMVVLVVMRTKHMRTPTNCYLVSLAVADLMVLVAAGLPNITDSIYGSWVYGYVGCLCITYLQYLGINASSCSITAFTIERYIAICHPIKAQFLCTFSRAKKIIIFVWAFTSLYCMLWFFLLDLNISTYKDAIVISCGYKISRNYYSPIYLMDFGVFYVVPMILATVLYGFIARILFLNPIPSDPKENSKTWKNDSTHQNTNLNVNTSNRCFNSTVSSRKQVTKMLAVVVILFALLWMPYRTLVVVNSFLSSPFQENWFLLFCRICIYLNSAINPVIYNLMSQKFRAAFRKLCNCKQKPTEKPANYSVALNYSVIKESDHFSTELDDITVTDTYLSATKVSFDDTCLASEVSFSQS

The target of the assay is Thyrotropin-releasing hormone receptor (Homo sapiens) (UniProt P34981). The assay is described as follows: qHTS assay to identify small molecule antagonists of the thyrotropin-releasing hormone receptor (TRHR) signaling pathway (AID 1346877). To be noted: TRHR-HEK293, TRH-induced calcium fluorescence, antagonist mode; series mostly up to 51.3 µM. The text has this:
National Center for Advancing Translational Sciences [NCATS]
NIH Chemical Genomics Center [NCGC]
U.S. Environmental Protection Agency [EPA]
National Institutes of Environmental Health Sciences [NIEHS]
National Toxicology Program [NTP]
U.S. Food and Drug Administration [FDA]
Thyrotropin-releasing hormone (TRH) receptor (TRHR) is a G-protein-coupled receptor which binds the tripeptide thyrotropin releasing hormone. TRHR is found in the brain and, when bound by TRH, acts (through phospholipase C) to increase intracellular inositol trisphosphate. It plays a crucial role in the anterior pituitary where it controls the synthesis and secretion of thyroid stimulating hormone and prolactin. The TRHR-Hek293 assay is a cell-based assay, and it has the potential to screen G protein-coupled receptors. A compound/drug can either activate (agonist) or suppress (antagonist) GPCRs that can be monitored by levels of intracellular calcium. In this assay, the Tox21 10K compound library was screened to identify potential TRHR antagonists.
Tox21 Assay Protocol Summary:
The TRHR-Hek293 cells were dispensed at 1500cells/4uL/well in 1536-well black-clear bottom plates using a Multidrop dispenser. After the assay plates were incubated at a 37 C/5% CO2 incubator for 18 hours, 4 uL of Dye-Loading Solution was added to each well. The plates were incubated at 37 C for 2 hours. For agonist mode, 23 nL of compounds dissolved in DMSO, positive controls or DMSO only was transferred to the assay plate by a pin tool. The fluorescence intensity in the plates was measured using FDSS 7000EX kinetic plate reader for 3 min at 1 sec intervals. For antagonist mode, 23 nL of compounds dissolved in DMSO, positive controls or DMSO only was transferred to the assay plate by a pin tool. After 5 min incubation at room temperature, 1 uL of TRH was added on the top of the cell/compound mixtures to achieve a final agonist concentration of 1 nM. The fluorescence intensity in the plates was measured using FDSS 7000EX kinetic plate reader for 3 min at 1 sec intervals. Each test compound was measured at 15 concentrations and in triplicates.
As to `COCC(=O)O[C@]1(CCN(C)CCCc2nc3ccccc3[nH]2)CCc2cc(F)ccc2[C@@H]1C(C)C`, the Potency result is “inactive”.
On the same count and under the same terms, in the case of `CCCCC(CC)COC(=O)c1ccc(O)cc1` (stereo not given) it was “inactive”.
On to `CC(C)(C)c1cc(/C=C2\SC(=N)NC2=O)cc(C(C)(C)C)c1O`, for which the Potency entry was “inactive”.
On to `CCCCCCCOC(=O)c1ccccc1C(=O)OCCCCCCC`, for which the Potency result is “inactive”.
Consider `NCCCCCCNCCCCCCN`, for which the Potency entry is “inactive”.
On the same count and under the same terms, as for `COc1ccc(-n2nc(CCC(=O)N(C)O)cc2-c2ccc(Cl)cc2)cc1`, the entry is “inactive”.
On the same count and under the same terms, as for `CCNc1nc(NC(C)CC)nc(OC)n1` (stereo not given), the entry is “inactive”; as for `O=C1OC(=O)c2ccc3c4c(ccc1c24)C(=O)OC3=O`, “inactive”; as for `Cc1cccc(C)c1NC(=O)CN1CCN(CCCC(c2ccc(F)cc2)c2ccc(F)cc2)CC1`, “inactive”.
Turning to `CC1=C(/C=C/C(C)=C/C=C/C(C)=C/C(=O)Nc2ccc(O)cc2)C(C)(C)CCC1`, the Potency entry was “inactive”.
With `COC(=O)CC(C)CCC=C(C)C` (stereo not given), the Potency entry was “inactive”.
Still for that read-out and setting: in the case of `CCOC(OCC)C(=O)c1ccccc1` it was “inactive”; in that of `CCCC(=O)OCC(COC(=O)CCC)OC(=O)CCC`, “inactive”.
For the compound `c1cc2c3c(c1)ccc1cccc(c13)C2`, the Potency entry was “inactive”.
Turning to `OCCCc1cccnc1`, the Potency result is “inactive”.
In the case of `Cc1cncc(C)c1`, the Potency result is “inactive”.
On the same count and under the same terms, in the case of `CN(C)c1ccc(N=NS(=O)(=O)O)cc1` it was “inactive”; in that of `CCO[Si](CCCSSSSCCC[Si](OCC)(OCC)OCC)(OCC)OCC`, “inactive”.
Still for that read-out and setting: as for `CC(O)C#CC(C)O` (stereo not given), the entry is “inactive”; as for `O=CC1CC1`, “inactive”; as for `CCOC(=O)N1CCC(=C2c3ccc(Cl)cc3CCc3cccnc32)CC1`, “inactive”.
Still for that read-out and setting: as for `O=C1NCCN1CCN1CCC(c2cn(-c3ccc(F)cc3)c3ccc(Cl)cc23)CC1`, the entry is “inactive”.
Regarding `CC(C)c1ccccc1N`, the Potency result is “inactive”.
Same read-out and setting: in the case of `CCCCCCOc1ccc(O)cc1` it was “inactive”.
Turning to `CC1=CP(=O)(c2ccccc2)CC1` (stereo not given), the Potency entry is “inactive”.
Consider `C1CC(COCC2CO2)CCC1COCC1CO1` (stereo not given), for which the Potency result was “inactive”.
On the same count and under the same terms, as for `COc1ccccc1OCCNCC(O)COc1cccc2[nH]c3ccccc3c12` (stereo not given), the entry is “inactive”.
Take `O=S(O)O`: the activity, negative = inhibition was 0.51% [at 10.5 µM].
As for `CO[Si](CCCNCCNCCN)(OC)OC`, the Potency entry was “inactive”.
Still for that read-out and setting: as for `Cc1c(C)n(Cc2ccccc2)c2ccc(C(=O)OCCN(C)C)cc12`, the entry is “inactive”.
The same measure, in the same setting: in the case of `CCCCCCCCCC(=O)N(C)C` it was “inactive”; in that of `Cc1ccc(O)cn1`, “inactive”.
Same read-out and setting: as for `Cc1ccc(CCn2c3c(c4cc(Cl)ccc42)CN(C)CC3)cn1`, the entry is “inactive”; as for `C[C@]12CC[C@H]3C(=CCc4cc(O)ccc43)[C@@H]1CCC2=O`, “inactive”; as for `CNCC[C@H](Oc1cccc2ccccc12)c1cccs1`, “inactive”.
For the compound `C=CC(=C)CC/C=C(\C)CCC=C(C)C`, the activity, negative = inhibition is -4.91% [at 10.5 µM].
In the case of `CCc1ccc(O)c(C(C)(C)C)c1`, the Potency entry was “inactive”.
For the compound `C=CCCCCCCC=C`, the Potency result is “inactive”.
Turning to `NC1(c2ccc(-c3nc4ccn5c(=O)[nH]nc5c4cc3-c3ccccc3)cc2)CCC1`, the Potency result is “inactive”.
Still for that read-out and setting: as for `CCOC(/C=C(\C)CCC=C(C)C)OCC`, the entry is “inactive”.
